Laboratory results published in PubChem BioAssay (NCATS).
Several values for one entry are separate records, joined by “and”; a condition that tells them apart may be missing. Identical values can stand only once. Results filed as inconclusive are left out. A number with no mark means an inactive call. Activity calls are given as the source filed them. Calls follow the shape of the dose curve; as a rule, active = well fitted activation curve with a large enough effect; inconclusive = small, poorly fitted or top-dose-only effect; inactive = no such curve, though single readings can be large or run the other way.

Molecular target: Cellular tumor antigen p53 (Homo sapiens) (UniProt P04637)
Sequence (P04637 whole entry, looked up): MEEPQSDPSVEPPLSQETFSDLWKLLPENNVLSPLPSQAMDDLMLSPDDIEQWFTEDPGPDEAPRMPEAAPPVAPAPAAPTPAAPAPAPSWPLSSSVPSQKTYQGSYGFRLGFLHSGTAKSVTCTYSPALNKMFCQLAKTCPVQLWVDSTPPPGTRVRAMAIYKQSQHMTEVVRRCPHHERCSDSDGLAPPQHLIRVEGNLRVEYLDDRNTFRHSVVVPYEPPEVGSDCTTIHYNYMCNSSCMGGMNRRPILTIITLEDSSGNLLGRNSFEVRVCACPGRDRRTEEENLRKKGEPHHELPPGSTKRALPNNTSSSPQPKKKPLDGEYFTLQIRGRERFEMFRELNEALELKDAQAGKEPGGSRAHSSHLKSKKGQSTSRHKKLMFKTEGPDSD
Assay: Primary qHTS for small molecule compounds that upregulate eGFP-tagged delta133p53alpha (in N-terminal) cells. (AID 2060322); also: nearly all actives have a fitted effect of over 75% in size;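 as to activation: series mostly up to about 56 µM; 0% = DMSO vehicle and 100% = reference activator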
Conditions: NCI-H358 eGFP-delta133p53alpha fluorescence, 24 h; activation: active compounds read high
In short: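 NCI-H358 cells pre-induced 24 h with 10 ng/ml doxycycline to express N-terminal eGFP-delta133p53alpha, then dosed 24 h at 37C without doxycycline; fixed, Hoechst-stained, GFP intensity by laser scanning cytometry, normalized to DMSO (0%) and 57.5 uM 5-azacytidine (100%).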
Potency is read from the fitted curve at half-maximal effect.

Structure (SMILES) | Potency | activation
Nc1nc(Nc2ccc(S(N)(=O)=O)cc2)n(C(=S)Nc2c(F)cccc2F)n1 | 2.13 µM (active) | 
CC(=O)OC/C=C(\C)C(CC1C(C)=C(OC(C)=O)C(=O)C2C(C)(C)C(O)CCC12C)OC(C)=O (stereo not given) |  | -2.68%
CCC(C)C(=O)OC[C@H]1O[C@H](O[C@H]2O[C@H](CO)[C@@H](O)[C@H](O)[C@H]2O)[C@H](O)[C@@H](O)[C@@H]1O (stereo not given in full) |  | 1.53%
C=C1CC23CCC4[C@@](C)(CCC[C@@]4(C)C(=O)O)C2CCC1C3 (stereo not given in full) |  | 6.25%
O=C(O)/C=C/c1ccc(-c2ccc(O)c(C34CC5CC(CC(C5)C3)C4)c2)cc1 | 26.9 µM (active) | 
COc1ccc(C(O)C(C)OC2OC(CO)C(O)C(O)C2O)cc1 (stereo not given) |  | -7.63%
CCC(C)(O)C(O)C(=O)OCc1ccc(O[C@@H]2O[C@H](CO)[C@@H](O)[C@H](O)[C@H]2O)c(OC)c1 (stereo not given in full) |  | -5.36%
CC(C)c1cc(-c2ccc(F)c3ccccc23)nc(N)n1 |  | -13.4%
OC[C@H]1O[C@@H](OC(CCCCc2ccc(O)cc2)CCc2ccc(O)cc2)[C@H](O[C@@H]2OC[C@](O)(CO)[C@H]2O)[C@@H](O)[C@@H]1O (stereo not given in full) |  | -24.4%
Cc1cc(O)cc(O[C@@H]2O[C@H](CO)[C@@H](O)[C@H](O)[C@H]2O)c1 |  | -6.11%
CC(=O)O[C@@H]1[C@@H](O)[C@H](C)O[C@@H](O[C@H]2[C@@H]3C=CO[C@@H](O[C@@H]4O[C@H](CO)[C@@H](O)[C@H](O)[C@H]4OC(C)=O)[C@@H]3[C@@]3(CO)O[C@@H]23)[C@@H]1OC(=O)/C=C/c1ccc(O)cc1 |  | -17.6%
CC(=O)OC[C@@]12[C@H](O)C[C@]3(C)C(=CCC4[C@@]5(C)CC[C@H](O[C@@H]6O[C@H](C(=O)O)[C@@H](O[C@@H]7O[C@H](CO)[C@@H](O)[C@H](O)[C@H]7O)[C@H](O)[C@H]6O[C@@H]6O[C@H](CO)[C@@H](O)[C@H](O)[C@H]6O)[C@](C)(CO)C5CC[C@]43C)[C@@H]1CC(C)(C)[C@@H](OC(C)=O)[C@@H]2O (stereo not given in full) |  | -4.58%
Nc1nc(O)c(C2=C3C(=Nc4ccccc43)C(=O)NCC2)[nH]1 |  | -1.79%
CC1=C2C(=O)O[C@@H](c3ccoc3)[C@]2(C)CCC1 |  | -11.6% and -7%
COC(=O)C1=CO[C@@H](O[C@@H]2O[C@H](CO)[C@@H](O)[C@H](O)[C@H]2O)[C@@H]2C(CO)=CC[C@]12O |  | 1.79%
C/C=C(\C)C(=O)O[C@H]1C=CC(=O)O[C@H]1/C=C/[C@H](O)[C@@H](C)O | 21.3 µM (active) | 
Fc1ccccc1-c1nc2ccn(Cc3ccc(-c4ccc(C(F)(F)F)cc4C(F)(F)F)nn3)cc-2n1 |  | 17%
C=CC(C)(O)CC/C=C(\C)C(=O)OC1C(O)C(CO)OC(OC(=O)C23CCC(C)(C)CC2C2=CCC4C5(C)CCC(OC6OC(COC7OCC(OC(C)=O)C(O)C7OC7OC(COC(C)=O)C(O)C(O)C7O)C(O)C(O)C6O)C(C)(C)C5CCC4(C)C2(C)C(O)C3O)C1OC1OCC(OC2OCC(O)C(OC3OCC(O)C(O)C3O)C2O)C(O)C1O (stereo not given) |  | -9.16%
CC(CO)C1CCC2(C)CC3C(CO)CC(O)C3C(C)(O)C/C=C/12 (stereo not given) |  | -8.04%
C=C1CCC2C(C)(C(=O)O)CCCC2(C)C1CCC(C)CC(=O)O (stereo not given) |  | -3.57%

Structure (SMILES) | Potency | activation
CC(C)CN(C[C@@H](O)[C@H](Cc1ccccc1)NC(=O)O[C@@H]1CO[C@H]2OCC[C@H]21)S(=O)(=O)c1ccc(N)cc1 |  | -7.16%
CC1=C2CC3OC3(C)CCC3OC3(C)CC2OC1=O (stereo not given) |  | 9.82%
CC(C)=CC[C@H]1O[C@]2(O)C([C@H]3CCC4[C@@]5(C)CC[C@H](O[C@@H]6O[C@H](CO)[C@H](O)[C@H](O[C@@H]7O[C@H](CO)[C@@H](O)[C@H](O)[C@H]7O)[C@H]6O[C@@H]6O[C@@H](C)[C@H](O)[C@@H](O)[C@H]6O)C(C)(C)C5CC[C@@]4(C)[C@]3(C)[C@H]2O)[C@@]1(C)O (stereo not given in full) |  | 17.6%
CC(=O)OC1C(O)C(C)(O)C(/C=C/C(=O)O)C2(C)CCCC(C)(C)C12 (stereo not given) |  | -17.6%
C[C@@H]1C(=O)O[C@H]2[C@H](O)C34[C@H]5C[C@@H](C(C)(C)C)C36[C@@H](OC(=O)[C@@H]6O)O[C@@]4(C(=O)O5)[C@@]12O (stereo not given in full) |  | 0.763%
CC1(C)CC2C(O)c3cocc3CC(C)(O)C2C1 (stereo not given) |  | -8.04%
C/C(=C\CCC(C)CCO)C(=O)OC1(C)CCC2C(C(=O)O)=COC(OC3OC(CO)C(O)C(O)C3O)C21 (stereo not given) |  | 4.58%
CC(C)[C@@H](C(=O)O)N1Cc2c(cc(O)c3c2O[C@]2(C3)[C@H](C)CCC3C(C)(C)[C@H](O)[C@H](O)C[C@@]32C)C1=O (stereo not given in full) |  | -16.8%
Cc1cc(C(C)Nc2ccccc2C(=O)O)c2nc(N3CCOCC3)cc(=O)n2c1 (stereo not given) |  | 14.3%
CC1CCCCCCCc2cc(O)cc(O)c2C(=O)O1 (stereo not given) |  | -3.57%
COc1cc(C)c(C(=O)Oc2cc(C)c(C(=O)Oc3cc(C)c(C(=O)NC(C)C(=O)O)c(O)c3)c(O[C@@H]3O[C@H](CO)[C@@H](O)[C@H](O)[C@H]3OC(C)=O)c2)c(OC)c1 (stereo not given in full) |  | -7.63%
CC1=C[C@H]2[C@@H](CC1=O)[C@H](C)C[C@H](O)[C@H]2C(C)C |  | 10.7%
CCCOC(c1cc2nccc(C(=O)O)c2[nH]1)c1ccccc1Cl (stereo not given) |  | 0.333%
COC(=O)[C@]1(C)CCC[C@@]2(C)C(=O)CC[C@H]3C(=O)C=C(CC[C@@H]21)C3O (stereo not given in full) |  | 1.53%
C=C(C(=O)O)C1CC(O)C2(C)CCCC(C)(O)C2C1 (stereo not given) |  | 1.53%
C[C@@]12C(=O)N(c3ccc(C(=O)Nc4cccc5cccnc45)cc3)C(=O)[C@@H]1[C@@H]1C=C[C@H]2C1 |  | 18.3%
COc1cc2c(cc1OC)N1C(=O)C[C@]34C=CCN5CC[C@@H]2[C@@H](CC3)[C@]514 |  | 3.05%
C[C@H](O)C(O)(C(=O)OCc1ccccc1NC(=O)CCC(N)C(=O)O)[C@H](C)O (stereo not given in full) |  | -24.4%
O=S(=O)(NC1CCNCC1)c1cc(S(=O)(=O)c2ccccc2)ccc1C(F)(F)F |  | 5.25%
COc1c2c(c(C)c3c1C(=O)OC3)OC1(C)CC(O)C34OC(OC)(CCC3(C)C1C2)OC4(C)CO (stereo not given) |  | 13%
